# Columns and labels:
# Assay in all cases: DAPPL (digital affinity profiling via proximity ligation, sequencing); 10 mM Tris-HCl pH 7.5, 50 mM NaCl, 1 mM DTT, 4% glycerol, room temperature, 30 min; GST-TFs on glutathione beads, 16-mer random dsDNA library, 0.1% formaldehyde crosslink after washing; high values mean tight binding
# Conditions in all cases: protein: recombinant; tags: N-terminal GST; dsDNA, one strand shown
# FLI1 = target: T1, FLI1 (Homo sapiens, UniProt Q01543 1-452)
# T1 sequence: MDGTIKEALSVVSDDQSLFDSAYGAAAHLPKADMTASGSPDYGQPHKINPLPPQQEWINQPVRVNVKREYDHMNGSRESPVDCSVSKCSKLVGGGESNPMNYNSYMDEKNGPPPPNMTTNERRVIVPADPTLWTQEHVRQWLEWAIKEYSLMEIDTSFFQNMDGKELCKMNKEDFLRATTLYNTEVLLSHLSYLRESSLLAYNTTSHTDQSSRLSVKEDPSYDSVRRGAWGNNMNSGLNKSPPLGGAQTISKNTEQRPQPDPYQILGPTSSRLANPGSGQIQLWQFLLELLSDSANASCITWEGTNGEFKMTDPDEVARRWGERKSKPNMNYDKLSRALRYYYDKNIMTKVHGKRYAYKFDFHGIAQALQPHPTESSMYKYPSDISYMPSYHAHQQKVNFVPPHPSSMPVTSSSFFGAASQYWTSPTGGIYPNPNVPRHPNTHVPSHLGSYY
# Method in brief: (§1)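 Sequencing on an Illumina NextSeq500 followed washing, crosslinking with 0.1% formaldehyde, proximity ligation (BsaI/T4 ligase, 1 h, 37 °C) and PCR amplification of pools that had been incubated for 30 min at room temperature with 200 nmole of a random double-stranded 16-mer DNA library in Tris/NaCl/DTT/glycerol buffer. Each pool held DNA-barcoded human transcription factors, expressed in yeast as GST fusions and captured on glutathione beads, plus a tag-only sample. Binding signal is a hexamer's read frequency for a factor divided by its frequency in the tag-only sample.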
# ELK1 = target: T2, ELK1 (Homo sapiens, UniProt P19419 1-428)
# T2 sequence: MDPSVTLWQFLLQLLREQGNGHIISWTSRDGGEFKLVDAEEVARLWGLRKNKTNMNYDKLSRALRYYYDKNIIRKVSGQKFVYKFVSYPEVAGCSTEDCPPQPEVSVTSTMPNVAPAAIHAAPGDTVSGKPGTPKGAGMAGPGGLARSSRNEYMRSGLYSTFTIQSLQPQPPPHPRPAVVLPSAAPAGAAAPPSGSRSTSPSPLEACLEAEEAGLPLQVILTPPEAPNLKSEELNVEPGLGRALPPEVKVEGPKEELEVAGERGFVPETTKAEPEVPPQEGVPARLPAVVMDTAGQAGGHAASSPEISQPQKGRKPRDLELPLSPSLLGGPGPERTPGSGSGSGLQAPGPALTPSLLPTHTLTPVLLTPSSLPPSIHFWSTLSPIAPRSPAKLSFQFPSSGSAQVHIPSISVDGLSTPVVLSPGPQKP
# Method in brief: as §1
# GABPA = target: T3, GABPA (Homo sapiens, UniProt Q06546 1-454)
# T3 sequence: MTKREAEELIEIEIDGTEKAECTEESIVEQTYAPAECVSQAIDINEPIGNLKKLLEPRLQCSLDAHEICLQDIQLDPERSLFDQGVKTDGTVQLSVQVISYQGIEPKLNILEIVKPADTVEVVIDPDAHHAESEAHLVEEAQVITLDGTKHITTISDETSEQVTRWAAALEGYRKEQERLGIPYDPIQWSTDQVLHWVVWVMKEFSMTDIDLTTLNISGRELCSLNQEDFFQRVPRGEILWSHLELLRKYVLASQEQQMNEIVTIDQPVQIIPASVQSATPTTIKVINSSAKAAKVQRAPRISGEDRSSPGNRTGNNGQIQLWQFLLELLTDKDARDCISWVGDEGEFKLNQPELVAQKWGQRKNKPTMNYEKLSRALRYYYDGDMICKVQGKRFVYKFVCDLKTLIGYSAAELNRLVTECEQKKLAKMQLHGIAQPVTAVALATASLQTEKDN
# Method in brief: as §1
# ERG = target: T4, ERG (Homo sapiens, UniProt P11308 1-479)
# T4 sequence: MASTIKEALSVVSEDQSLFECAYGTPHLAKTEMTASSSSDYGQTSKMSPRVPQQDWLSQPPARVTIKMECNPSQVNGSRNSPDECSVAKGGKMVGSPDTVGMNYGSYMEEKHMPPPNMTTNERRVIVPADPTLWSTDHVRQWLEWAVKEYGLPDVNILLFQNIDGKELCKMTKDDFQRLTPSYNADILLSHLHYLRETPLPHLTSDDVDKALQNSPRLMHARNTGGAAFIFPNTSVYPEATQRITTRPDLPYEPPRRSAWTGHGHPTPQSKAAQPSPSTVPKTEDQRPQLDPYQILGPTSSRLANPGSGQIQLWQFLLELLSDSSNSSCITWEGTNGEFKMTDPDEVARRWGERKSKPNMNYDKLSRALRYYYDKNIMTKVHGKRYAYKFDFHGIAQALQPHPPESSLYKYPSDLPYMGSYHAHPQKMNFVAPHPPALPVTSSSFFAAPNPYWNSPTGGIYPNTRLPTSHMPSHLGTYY
# Method in brief: as §1
# ELF1 = ELF1 (Homo sapiens, UniProt P32519 1-619)
# Method in brief: as §1
# EHF = target: T5, EHF (Homo sapiens, UniProt Q9NZC4 1-300)
# T5 sequence: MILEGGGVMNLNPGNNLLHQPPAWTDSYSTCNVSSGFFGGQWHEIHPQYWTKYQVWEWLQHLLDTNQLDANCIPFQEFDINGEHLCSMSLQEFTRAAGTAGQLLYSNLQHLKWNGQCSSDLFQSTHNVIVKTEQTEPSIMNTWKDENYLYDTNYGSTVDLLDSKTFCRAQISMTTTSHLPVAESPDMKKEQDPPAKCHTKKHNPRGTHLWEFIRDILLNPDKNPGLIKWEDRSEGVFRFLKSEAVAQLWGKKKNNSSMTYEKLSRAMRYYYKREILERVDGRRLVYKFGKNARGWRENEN
# Method in brief: as §1
# SPI1 = SPI1 (Homo sapiens, UniProt P17947 1-270)
# Method in brief: as §1
# SPIB = SPIB (Homo sapiens, UniProt Q01892 1-262)
# Method in brief: as §1
# ELK3 = target: T6, ELK3 (Homo sapiens, UniProt P41970 1-407)
# T6 sequence: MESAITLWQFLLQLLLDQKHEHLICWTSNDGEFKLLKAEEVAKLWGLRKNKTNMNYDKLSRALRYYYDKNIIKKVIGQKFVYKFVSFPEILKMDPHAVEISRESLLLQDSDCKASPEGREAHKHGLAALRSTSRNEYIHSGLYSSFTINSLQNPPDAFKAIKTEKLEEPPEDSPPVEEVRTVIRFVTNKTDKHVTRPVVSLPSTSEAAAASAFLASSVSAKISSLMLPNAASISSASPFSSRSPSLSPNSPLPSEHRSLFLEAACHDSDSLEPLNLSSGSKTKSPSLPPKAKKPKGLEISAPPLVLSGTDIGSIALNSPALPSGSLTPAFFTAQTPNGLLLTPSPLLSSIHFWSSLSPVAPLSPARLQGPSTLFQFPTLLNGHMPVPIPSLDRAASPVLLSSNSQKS
# Method in brief: as §1
# Chain of SPIB (Q01892 whole entry): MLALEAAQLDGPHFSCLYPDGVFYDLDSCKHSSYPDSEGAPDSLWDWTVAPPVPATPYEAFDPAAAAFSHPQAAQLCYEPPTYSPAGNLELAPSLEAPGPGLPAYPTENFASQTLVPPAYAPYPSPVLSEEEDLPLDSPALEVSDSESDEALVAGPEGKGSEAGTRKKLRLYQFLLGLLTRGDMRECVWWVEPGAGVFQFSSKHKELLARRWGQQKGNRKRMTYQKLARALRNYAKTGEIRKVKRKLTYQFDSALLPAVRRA
# Chain of ELF1 (P32519 whole entry): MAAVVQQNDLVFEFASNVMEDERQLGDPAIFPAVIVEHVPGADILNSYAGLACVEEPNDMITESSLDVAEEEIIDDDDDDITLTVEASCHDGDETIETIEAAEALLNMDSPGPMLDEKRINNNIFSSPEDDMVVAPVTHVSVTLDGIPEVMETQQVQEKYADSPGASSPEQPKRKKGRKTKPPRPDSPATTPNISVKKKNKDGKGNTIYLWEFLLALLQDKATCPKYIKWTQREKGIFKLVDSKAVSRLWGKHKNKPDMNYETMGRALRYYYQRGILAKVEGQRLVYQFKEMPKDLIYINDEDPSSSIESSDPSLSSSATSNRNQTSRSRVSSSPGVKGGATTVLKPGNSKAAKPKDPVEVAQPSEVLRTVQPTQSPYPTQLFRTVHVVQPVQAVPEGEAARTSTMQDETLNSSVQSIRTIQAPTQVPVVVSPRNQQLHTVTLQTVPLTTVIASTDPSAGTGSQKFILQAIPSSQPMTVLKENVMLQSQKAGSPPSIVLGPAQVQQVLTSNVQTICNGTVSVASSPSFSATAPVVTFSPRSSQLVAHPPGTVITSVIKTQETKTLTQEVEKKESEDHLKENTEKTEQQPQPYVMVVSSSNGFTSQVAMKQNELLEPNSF
sequence,measurement,setting,value
AGCTAC,binding signal,FLI1,"1.13 fold enrichment (6-mer frequency, TF over GST control)"
same,binding signal,ELK1,"1.11 fold enrichment (6-mer frequency, TF over GST control)"
same,binding signal,GABPA,"1.16 fold enrichment (6-mer frequency, TF over GST control)"
same,binding signal,ERG,"1.13 fold enrichment (6-mer frequency, TF over GST control)"
same,binding signal,ELF1,"1.15 fold enrichment (6-mer frequency, TF over GST control)"
same,binding signal,EHF,"1.22 fold enrichment (6-mer frequency, TF over GST control)"
same,binding signal,SPI1,"1.17 fold enrichment (6-mer frequency, TF over GST control)"
same,binding signal,SPIB,"1.19 fold enrichment (6-mer frequency, TF over GST control)"
same,binding signal,ELK3,"1.18 fold enrichment (6-mer frequency, TF over GST control)"
CCTTGA,binding signal,FLI1,"1.26 fold enrichment (6-mer frequency, TF over GST control)"
same,binding signal,ELK1,"1.26 fold enrichment (6-mer frequency, TF over GST control)"
same,binding signal,GABPA,"1.24 fold enrichment (6-mer frequency, TF over GST control)"
same,binding signal,ERG,"1.27 fold enrichment (6-mer frequency, TF over GST control)"
same,binding signal,ELF1,"1.25 fold enrichment (6-mer frequency, TF over GST control)"
same,binding signal,EHF,"1.23 fold enrichment (6-mer frequency, TF over GST control)"
same,binding signal,SPI1,"1.17 fold enrichment (6-mer frequency, TF over GST control)"
same,binding signal,SPIB,"1.24 fold enrichment (6-mer frequency, TF over GST control)"
same,binding signal,ELK3,"1.4 fold enrichment (6-mer frequency, TF over GST control)"
TACATA,binding signal,FLI1,"1.18 fold enrichment (6-mer frequency, TF over GST control)"
same,binding signal,ELK1,"1.19 fold enrichment (6-mer frequency, TF over GST control)"
same,binding signal,GABPA,"1.22 fold enrichment (6-mer frequency, TF over GST control)"
same,binding signal,ERG,"1.24 fold enrichment (6-mer frequency, TF over GST control)"
same,binding signal,ELF1,"1.18 fold enrichment (6-mer frequency, TF over GST control)"
same,binding signal,EHF,"1.17 fold enrichment (6-mer frequency, TF over GST control)"
same,binding signal,SPI1,"1.15 fold enrichment (6-mer frequency, TF over GST control)"
same,binding signal,SPIB,"1.22 fold enrichment (6-mer frequency, TF over GST control)"
same,binding signal,ELK3,"1.19 fold enrichment (6-mer frequency, TF over GST control)"
CTTAAA,binding signal,FLI1,"1.12 fold enrichment (6-mer frequency, TF over GST control)"
same,binding signal,ELK1,"1.14 fold enrichment (6-mer frequency, TF over GST control)"
same,binding signal,GABPA,"1.24 fold enrichment (6-mer frequency, TF over GST control)"
same,binding signal,ERG,"1.16 fold enrichment (6-mer frequency, TF over GST control)"
same,binding signal,ELF1,"1.22 fold enrichment (6-mer frequency, TF over GST control)"
same,binding signal,EHF,"1.2 fold enrichment (6-mer frequency, TF over GST control)"
same,binding signal,SPI1,"1.22 fold enrichment (6-mer frequency, TF over GST control)"
same,binding signal,SPIB,"1.23 fold enrichment (6-mer frequency, TF over GST control)"
same,binding signal,ELK3,"1.08 fold enrichment (6-mer frequency, TF over GST control)"
ATTCTG,binding signal,FLI1,"1.35 fold enrichment (6-mer frequency, TF over GST control)"
same,binding signal,ELK1,"1.23 fold enrichment (6-mer frequency, TF over GST control)"
same,binding signal,GABPA,"1.33 fold enrichment (6-mer frequency, TF over GST control)"
same,binding signal,ERG,"1.21 fold enrichment (6-mer frequency, TF over GST control)"
same,binding signal,ELF1,"1.26 fold enrichment (6-mer frequency, TF over GST control)"
same,binding signal,EHF,"1.34 fold enrichment (6-mer frequency, TF over GST control)"
same,binding signal,SPI1,"1.27 fold enrichment (6-mer frequency, TF over GST control)"
same,binding signal,SPIB,"1.15 fold enrichment (6-mer frequency, TF over GST control)"
same,binding signal,ELK3,"1.37 fold enrichment (6-mer frequency, TF over GST control)"
TTGCGA,binding signal,FLI1,"1.19 fold enrichment (6-mer frequency, TF over GST control)"
same,binding signal,ELK1,"1.08 fold enrichment (6-mer frequency, TF over GST control)"
same,binding signal,GABPA,"1.1 fold enrichment (6-mer frequency, TF over GST control)"
same,binding signal,ERG,"1.17 fold enrichment (6-mer frequency, TF over GST control)"
same,binding signal,ELF1,"1.16 fold enrichment (6-mer frequency, TF over GST control)"
same,binding signal,EHF,"1.13 fold enrichment (6-mer frequency, TF over GST control)"
same,binding signal,SPI1,"1.17 fold enrichment (6-mer frequency, TF over GST control)"
same,binding signal,SPIB,"1.23 fold enrichment (6-mer frequency, TF over GST control)"
same,binding signal,ELK3,"1.21 fold enrichment (6-mer frequency, TF over GST control)"
ACTGAT,binding signal,FLI1,"1.22 fold enrichment (6-mer frequency, TF over GST control)"
same,binding signal,ELK1,"1.31 fold enrichment (6-mer frequency, TF over GST control)"
same,binding signal,GABPA,"1.27 fold enrichment (6-mer frequency, TF over GST control)"
same,binding signal,ERG,"1.3 fold enrichment (6-mer frequency, TF over GST control)"
same,binding signal,ELF1,"1.28 fold enrichment (6-mer frequency, TF over GST control)"
same,binding signal,EHF,"1.27 fold enrichment (6-mer frequency, TF over GST control)"
same,binding signal,SPI1,"1.31 fold enrichment (6-mer frequency, TF over GST control)"
same,binding signal,SPIB,"1.19 fold enrichment (6-mer frequency, TF over GST control)"
same,binding signal,ELK3,"1.26 fold enrichment (6-mer frequency, TF over GST control)"
CCCGCA,binding signal,FLI1,"1.23 fold enrichment (6-mer frequency, TF over GST control)"
same,binding signal,ELK1,"1.2 fold enrichment (6-mer frequency, TF over GST control)"
same,binding signal,GABPA,"1.25 fold enrichment (6-mer frequency, TF over GST control)"
same,binding signal,ERG,"1.15 fold enrichment (6-mer frequency, TF over GST control)"
same,binding signal,ELF1,"1.29 fold enrichment (6-mer frequency, TF over GST control)"
same,binding signal,EHF,"1.29 fold enrichment (6-mer frequency, TF over GST control)"
same,binding signal,SPI1,"1.22 fold enrichment (6-mer frequency, TF over GST control)"
same,binding signal,SPIB,"1.29 fold enrichment (6-mer frequency, TF over GST control)"
same,binding signal,ELK3,"1.25 fold enrichment (6-mer frequency, TF over GST control)"

# — publication PMC7862700, “An all-to-all approach to the identification of sequence-specific readers for epigenetic DNA modifications on cytosine”
